A short description of assay [1]: qHTS drug screen for cell cycle checkpoint inhibitors in PARPi-resistant BRCA-mutant ovarian cancer cell lines. (AID 1963452). The conditions noted are these: PEO1/OlaR viability, CellTiter-Glo luminescence, 96 h, stronger effect = lower value. Summed up: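 PEO1, PEO4 and PEO1/OlaR ovarian cancer cells, 600 per well, exposed 96 h at 37C to a dilution series. Viability read by CellTiter-Glo luminescence, normalized to DMSO and empty wells; activity summarized as Z-AUC.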
For orientation: qHTS replaces the single test concentration by a dilution series.

Assay [2] concerns the target Nuclear receptor subfamily 1 group I member 2 (Homo sapiens) (UniProt O75469). Kind of assay: Dual reporter qHTS for antagonist of Pregnane X Receptor (hPXR) against the NCATS DSHEA and TCM libraries: Luminescence Readout (AID 1920060; active means well fitted curve in the direction sought with a large enough effect; an effect the other way counts as inactive or inconclusive;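 further: HepG2 cells carrying hPXR luciferase reporter stimulated with rifampicin at 2 µM; 0% is about no effect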). The conditions noted are these: hPXR dual reporter cells, luciferase luminescence, antagonist mode; series mostly up to 40 µM. The gist of the method: (§1)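 HepG2 hPXR-Luc, 2000 cells/well, charcoal-stripped FBS medium; 5 h attach; RIF 2 uM final; 24 h 37C/5% CO2; CellTiter-Fluor 1 h, fluor 405/540; ONE-Glo 30 min RT, lum.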

For assay [3] the target is unchanged. Kind of assay: Dual reporter qHTS for agonist of Pregnane X Receptor (hPXR) against the NCATS DSHEA and TCM libraries: Luminescence readout (AID 1920059; active means well fitted curve in the direction sought with a large enough effect; an effect the other way counts as inactive or inconclusive; further: potency means the concentration at half of the fitted maximal effect). The conditions noted are these: hPXR dual reporter cells, luciferase luminescence agonist; series mostly up to 40 µM. The gist of the method:
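Luminescent PXR reporter read (ONE-Glo) after a CellTiter-Fluor viability read, following 24 h, 37C treatment of HepG2 cells stably carrying hPXR-Luc.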

The nature of assay [4]: Dual reporter qHTS for antagonist of Pregnane X Receptor (hPXR) against the NCATS DSHEA and TCM libraries: Fluorescence Readout (AID 1920061; active means well fitted curve in the direction sought with a large enough effect; an effect the other way counts as inactive or inconclusive; further: 0% is about no effect). The conditions noted are these: PXR dual reporter cells, antagonist mode; series mostly up to 40 µM. Summed up:
as §1

A short description of assay [5]: qHTS for identification of novel therapeutic agents for treatment of microphthalmiaassociated transcription factor (MiT) renal cell carcinoma (RCC) (AID 1963991).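 Further: curves scaled with 100% = DMSO viability and 0% = empty wells.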 The conditions noted are these: CellTiter-Glo, 48 h, stronger effect = lower value. The gist of the method: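 UOK109/UOK124/UOK145 (TFE3 fusions, three partners); 500 cells/well; MIPE v4.0, 1912 cpds, 11 conc.; 48 h, 37 C; CellTiter-Glo, 15 min RT; lum. Norm.: DMSO 100%, empty 0%.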

Assay [6] is described as follows: qHTS profiling for inhibitors of Plasmodium falciparum proliferation (AID 504749; active means well fitted curve in the direction sought with a large enough effect; an effect the other way counts as inactive or inconclusive;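 further: 0% = DMSO vehicle and full inhibition = artemisinin control; nearly all actives have a fitted effect of over 60% in size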). The conditions noted are these: P. falciparum in erythrocytes, SYBR Green DNA, 72 h, at 28.7 µM (top of the series). Summed up:
(§2)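 SYBR Green fluorescence of parasite DNA, read after lysis and overnight dark incubation, measured growth over 72 h in erythrocyte culture at 0.3% parasitemia and 2.5% hematocrit. Data normalised to DMSO and 0.29 uM artemisinin, with plate-drift correction.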

Another assay concerns 3D7. Described as above. The conditions noted are these: P. falciparum in erythrocytes, SYBR Green DNA, 72 h; series mostly up to 28.7 µM. The gist of the method:
as §2

The next assay relates to AA1029. The assay is described as above. The conditions noted are these: P. falciparum in erythrocytes, SYBR Green DNA, 72 h; series mostly up to 28.7 µM. Summed up: as §2
Another assay concerns AS120. Described as above. The conditions noted are these: P. falciparum in erythrocytes, SYBR Green DNA, 72 h; series mostly up to 28.7 µM. Summed up: as §2
[7] abbreviates: measured here: PEO1 parental Z-AUC.
Where [8] appears, read: TFE3-RCC UOK109 viability, measured here: UOK109 Z-AUC.
Setting [9] is: TFE3-RCC viability, measured here: UOK124 Z-AUC.
Where [10] appears, read: TFE3-RCC viability, measured here: UOK145 Z-AUC.

We go through 28 molecules from PubChem BioAssay (NCATS).

Inconclusive results are not listed. Activity calls are given as the source filed them. Unless noted, the call rests on the fitted dose curve.

Sequence of Nuclear receptor subfamily 1 group I member 2 (Homo sapiens) (O75469 whole entry, looked up): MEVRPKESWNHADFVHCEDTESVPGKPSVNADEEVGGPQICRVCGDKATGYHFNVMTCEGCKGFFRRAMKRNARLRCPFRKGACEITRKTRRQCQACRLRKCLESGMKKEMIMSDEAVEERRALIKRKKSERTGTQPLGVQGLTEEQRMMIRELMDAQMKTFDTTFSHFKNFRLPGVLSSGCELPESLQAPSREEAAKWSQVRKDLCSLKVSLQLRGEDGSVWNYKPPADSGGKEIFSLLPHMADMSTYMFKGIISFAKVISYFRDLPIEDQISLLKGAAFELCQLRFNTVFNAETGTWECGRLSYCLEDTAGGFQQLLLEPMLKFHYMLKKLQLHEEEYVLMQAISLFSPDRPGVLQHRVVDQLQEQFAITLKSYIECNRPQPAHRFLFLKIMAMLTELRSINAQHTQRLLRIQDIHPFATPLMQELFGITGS

In the case of `CO[C@@H]1C(N(C)C(=O)c2ccccc2)C[C@H]2O[C@]1(C)n1c3ccccc3c3c4c(c5c6ccccc6n2c5c31)C(=O)NC4=O` (some centres not stated), the Z-AUC is 0.0475 (inactive) in [1], 0.0888 in [1] (setting [7]) and -0.413 in [1] (measured here: PEO4 Z-AUC).

As for `Cc1cc(-c2ncc(CC(=O)Nc3ccc(-c4cnccn4)cn3)cc2C)ccn1`, the Z-AUC in assay [1] was -1.15 (inactive); in [1] (setting [7]) it was -0.663; in assay [1] (measured here: PEO4 Z-AUC), -0.646.

Regarding `CCC(C)SSc1ncc[nH]1` (configuration not stated), the Z-AUC was -1.01 (inactive) in assay [1], -0.667 in assay [1] (setting [7]) and -0.908 in assay [1] (measured here: PEO4 Z-AUC).

Take `CC(C)CNc1ccnc(NCc2csc(-c3ccccc3)n2)n1`: the Z-AUC was -1 (inactive) in [1], -0.906 in [1] (setting [7]) and -0.83 in [1] (measured here: PEO4 Z-AUC).

As for `Cn1cc(-c2ccc3nnc(Sc4ccc5ncccc5c4)n3n2)cn1`, the Z-AUC is 1.3 (inactive) in [1], 1.65 in assay [1] (setting [7]) and 1.9 in assay [1] (measured here: PEO4 Z-AUC).

Take `NCc1c[nH]c(=S)n1[C@H]1CCc2c(F)cc(F)cc2C1`: the Z-AUC in assay [1] was -0.555 (inactive); in assay [1] (setting [7]), -0.422; in [1] (measured here: PEO4 Z-AUC) it was -0.786.

As to `Cc1cccc(-c2[nH]c(C(C)(C)C)nc2-c2ccc3c(c2)OCO3)n1`, the values for the Z-AUC in [1], in [1] (setting [7]) and in assay [1] (measured here: PEO4 Z-AUC) were -0.37 (inactive), -0.0617 and 0.278, respectively.

`C=CC(=O)Nc1cccc(Sc2nc(Nc3ccc(N4CCN(C)CC4)cc3)ncc2Cl)c1`: the Z-AUC was -0.713 (inactive) in [1], 0.0484 in [1] (setting [7]) and 0.0662 in assay [1] (measured here: PEO4 Z-AUC).

Regarding `O=C(Nc1cccc(C(F)(F)F)c1)Nc1cc(S(=O)(=O)NC2CC2)ccc1-c1ccsc1`, the values for the Z-AUC in [1], in assay [1] (setting [7]) and in [1] (measured here: PEO4 Z-AUC) were -0.117 (inactive), -0.289 and -0.479, respectively.

For `O=c1cc(-c2ccc(O)c(O)c2)oc2cc(O)cc(O)c12`, in assay [2], the molecule was classed as inactive. The Z-AUC in assay [1] was 0.185 (inactive); in assay [1] (setting [7]), 0.49; in assay [1] (measured here: PEO4 Z-AUC) it was 0.398.

Take `Cc1nn(Cc2ccccc2Cl)c(C)c1CN(C)CC(O)COc1ccc(Cl)cc1` (configuration not stated): the results for the Z-AUC in assay [1], in assay [1] (setting [7]) and in assay [1] (measured here: PEO4 Z-AUC) were 0.675 (inactive), 0.673 and 0.908, respectively.

On to `O=C(CO)N1CCC(c2[nH]nc(-c3ccc(Cl)cc3)c2-c2ccncn2)CC1`, for which the Z-AUC was -0.00709 (inactive) in assay [1], 0.349 in [1] (setting [7]) and 0.147 in assay [1] (measured here: PEO4 Z-AUC).

For `Cc1cc2nc3c(=O)[nH]c(=O)nc-3n(CC(O)C(O)C(O)CO)c2cc1C` (configuration not stated), the Potency result (in assay [3]; in the assay with 3D7; in the assay on AA1029; in the assay on AS120) was “inactive” in each case. In addition, the molecule was called inactive in assay [2] and in assay [4]. The Z-AUC was -0.035 (inactive) in assay [1], 0.9 in assay [1] (setting [7]) and 1 in assay [1] (measured here: PEO4 Z-AUC). Besides, the z-score in assay [5] (setting [8]) was 1.42; in assay [5] (setting [9]) it was 0.421; in [5] (setting [10]), 0.538. The activity, negative = inhibition in assay [6] (parasite line A) is -17.3% (inactive); in [6] (parasite line B), -10.6% (inactive).

Take `CC1CNc2c(cccc2S(=O)(=O)N[C@@H](CCCN=C(N)N)C(=O)N2CC[C@@H](C)C[C@@H]2C(=O)O)C1` (some centres not stated): the Z-AUC in assay [1] was 1.14 (inactive); in [1] (setting [7]) it was 0.686; in assay [1] (measured here: PEO4 Z-AUC), 1.06.

Take `O=C(NC[C@H](O)CO)c1ccncc1Nc1ccc(I)cc1F`: the Z-AUC was -0.995 (inactive) in assay [1], -0.351 in assay [1] (setting [7]) and -0.367 in assay [1] (measured here: PEO4 Z-AUC).

`CN1CC(=O)NC1=NC(=O)Nc1cccc(Cl)c1`: the Z-AUC was 0.638 (inactive) in [1], 0.15 in assay [1] (setting [7]) and 0.317 in assay [1] (measured here: PEO4 Z-AUC).

In the case of `CN(C)c1ccccc1CN1CCCN(Cc2ccccc2N(C)C)C1c1ccncc1`, the Z-AUC is -0.339 (inactive) in assay [1], 0.0487 in assay [1] (setting [7]) and -0.169 in assay [1] (measured here: PEO4 Z-AUC).

On to `COc1cc2c(cc1Cc1cccc(Cl)c1F)c(=O)c(C(=O)O)cn2[C@H](CO)C(C)C`, for which the Z-AUC in assay [1] is 1.07 (inactive); in assay [1] (setting [7]) it was 0.736; in assay [1] (measured here: PEO4 Z-AUC), 0.927.

Take `COc1ccc(-c2oc3c(CC=C(C)C)c(O)cc(O)c3c(=O)c2O)cc1`: the Z-AUC in [1] was 0.707 (inactive); in [1] (setting [7]), 0.584; in [1] (measured here: PEO4 Z-AUC), 0.876.

As for `c1cc(OCCN2CCCCC2)cc(-c2n[nH]c3ccc(-c4ncn[nH]4)cc23)c1`, the figures for the Z-AUC in assay [1], in assay [1] (setting [7]) and in assay [1] (measured here: PEO4 Z-AUC) were -0.663 (inactive), -0.209 and -0.626, respectively.

`NS(=O)(=O)c1ccc(Nc2nc(OCC3CCCCC3)c3[nH]cnc3n2)cc1`: the Z-AUC is -1.43 (inactive) in [1], -0.91 in assay [1] (setting [7]) and -1.12 in [1] (measured here: PEO4 Z-AUC).

Take `O=C(CC12CC3CC(CC(C3)C1)C2)Nc1cccc2nc(NCCNCCO)ccc12`: the Z-AUC in assay [1] was 0.783 (inactive); in assay [1] (setting [7]), 0.506; in assay [1] (measured here: PEO4 Z-AUC) it was 0.728.

With `N#Cc1ccc(Oc2ccc3c(c2)COB3O)cc1`, the Z-AUC was 0.18 (inactive) in assay [1], 0.583 in [1] (setting [7]) and 0.594 in assay [1] (measured here: PEO4 Z-AUC).

In the case of `CCn1c(-c2nonc2N)nc2cncc(CNC3CCNCC3)c21`, the results for the Z-AUC in assay [1], in [1] (setting [7]) and in assay [1] (measured here: PEO4 Z-AUC) were -0.284 (inactive), 0.212 and 0.661, respectively.

As for `Cc1ccccc1C(=O)c1ccc(Nc2ccc(Br)cc2N)cc1Cl`, the Z-AUC in assay [1] is -0.304 (inactive); in assay [1] (setting [7]), 0.73; in [1] (measured here: PEO4 Z-AUC) it was 0.429.

On to `NC(=O)c1noc([C@H](CCCC2CCCCC2)CC(=O)NO)n1`, for which the Z-AUC in assay [1] was 1.33 (inactive); in assay [1] (setting [7]), 0.607; in [1] (measured here: PEO4 Z-AUC) it was 0.522.

For the molecule `CCOc1ccccc1N=Nc1c(C)[nH]n(-c2nc(-c3ccccc3)cs2)c1=O`, the values for the Z-AUC in [1], in assay [1] (setting [7]) and in assay [1] (measured here: PEO4 Z-AUC) were 1.3 (inactive), 1.25 and 1.22, respectively.

`CC(C)(CO)[C@@H](O)C(=O)NCCC(=O)O`: the Potency in assay [3] is 11.2 µM (active). The outcome in assay [2] and in assay [4] was inactive. Further, the Z-AUC in [1] was -0.0324 (inactive); in [1] (setting [7]), 0.0769; in assay [1] (measured here: PEO4 Z-AUC), 0.104. Moreover, the z-score was 1.12 in assay [5] (setting [8]), 0.429 in [5] (setting [9]) and -0.0311 in assay [5] (setting [10]).
